The values that follow come from ChEMBL document CHEMBL3988442, “University of Dundee, Small-Polar-MMV Screening Library” (2021).

The campaign covered roughly 48,000 compounds. About 13,000 (27%) showed an effect of 50% or more. The list shows a part of the results.

This test concerns Wolbachia pipientis. Description: Anti-Wolbachia Cell-Based Screen. The class given is functional. On the set-up: scale not given: in the data most compounds retested in dose-response had high values. The following applies: 5 µM.
As to `O=C(NCc1cc(N2CCOCC2)ncn1)c1cccc(CO)n1`, the “Percent Effect” value is given as -9.818%. The result for `Cl.Cn1nc(C2CCCN(Cc3cccc(F)c3)C2)c2nccnc21` (stereo not drawn) reads 5.539%. Take `CN(C)[C@@H]1CCN(C(=O)NC2CCCC2)[C@H]1Cc1ccncc1.O=C(O)C(F)(F)F.O=C(O)C(F)(F)F`: the “Percent Effect” value is reported as -4.406%. In the case of `Cc1noc(C2CCN(C(C)c3nc(C4CC4)no3)CC2)n1` (stereo not drawn), the “Percent Effect” value amounted to 2.218%.

On to `COc1cc(F)c(CN2CC[C@@](O)(C3CC3)[C@H](C)C2)cc1OC`, for which the “Percent Effect” value was 9.055%. Next, `CCS(=O)(=O)N1CCC2(CCN(Cc3nccs3)CC2)CC1.O=C(O)C(F)(F)F`: 12.02%; `CCOC(=O)NC(CNC(=O)CCc1ccccn1)CC(C)C` (stereo not drawn): -10.22%; `CN(Cc1ccco1)C(=O)NCc1nnc2n1CCC2`: 1.808%.

Turning to `CC(C)n1[nH]c(=O)c2c1NC(=O)CC2c1cccc(OC(F)F)c1` (stereo not drawn), the “Percent Effect” value is reported as 18.26%. As to `Cc1nnc(C(C)N(C)Cc2c(C)nn(-c3ccccc3)c2C)o1` (stereo not drawn), the “Percent Effect” value is 2.363%. As to `COc1cccc(NC(=O)NCC(O)c2ccc(F)cc2F)c1` (stereo not drawn), the “Percent Effect” value stood at 109.6%. Next, `CCCNC(=O)CCC(=O)Nc1cc2sc(C)nc2cc1OC`: 9.826%; `O=C(CCc1cc2n(n1)CCCN(C(=O)c1cccnc1)C2)NC1CC1`: -4.751%; `Cc1ccoc1C(=O)N(CCN(C)C)Cc1ccccn1`: -10.81%. For `CCS(=O)(=O)CC(=O)Nc1ccc2oc(C3CC3)nc2c1`, the “Percent Effect” value is recorded as -4.895%. On to `CN(C)C(=O)C1CN(c2ccncn2)CCN(C2CCOCC2)C1` (stereo not drawn), for which the “Percent Effect” value is 126.1%.

With `CN(C)C(=O)CN1CC[C@H]2CN(S(C)(=O)=O)C[C@@H]2C1=O.O=C(O)C(F)(F)F`, the “Percent Effect” value was -14.63%.

On to `COCCN(C)C[C@H]1CC[C@@H](Cc2ccc3c(cnn3C)c2)O1`, for which the “Percent Effect” value is given as -8.226%. In the case of `CC(=O)Nc1nc(C(=O)Nc2ccc(N3CCCCC3)nc2)cs1`, the “Percent Effect” value is 7.498%. Take `CCOCc1nn(CC2CC2)c2c1CN(C(=O)c1ccno1)CC2`: the “Percent Effect” value was 13.02%. Next, `CSCCCNc1ncnc2cccc(F)c12`: -37.93%; `CC(C)C(NC(=O)Nc1ccc(F)cc1)C(=O)N(C)C` (stereo not drawn): 92.8%. Consider `O=C(O)C(F)(F)F.O=C(O)C(F)(F)F.O=C(O)c1cc2c(nc1-c1ccoc1)CCN(Cc1ccco1)CC2`, for which the “Percent Effect” value was 4.884%. The result for `CN(CC(=O)N(C)C1CCN(CC2CCOC2)CC1)c1ccccc1` (stereo not drawn) reads -6.754%; that for `COc1ccc(C(=O)NCCNC(=O)c2cncnc2C)cc1`, -1.399%. In the case of `CCO[C@@H]1CCN(C(=O)c2ccc[nH]2)[C@@H]1Cc1cccnc1.O=C(O)C(F)(F)F`, the “Percent Effect” value was determined as 0.6367%. Take `CC(C)Cc1cc(NC(=O)c2cccnc2)n(C)n1`: the “Percent Effect” value is 95.88%.

`Cc1nccn1Cc1nnc(C2CCCN(Cc3cccnc3)C2)n1C` (stereo not drawn): the “Percent Effect” value is listed as -3.702%.

As for `CS(=O)(=O)N1C[C@@H]2CC[C@H](C1)N(C(=O)CCc1ccsc1)C2`, the “Percent Effect” value stood at 10.69%.

Turning to `O=C(N1CCC(Oc2ccncc2)CC1)C1(c2ccc(F)cc2)CC1`, the “Percent Effect” value was 4.458%. Take `Cc1cc(C(=O)NCCN2CCC(C)CC2)nn1C(C)(C)C`: the “Percent Effect” value was found to be 102.5%. As for `Cc1cccc(CN2C(=O)C[C@H]3[C@@H]2CCN3Cc2ccc(F)cc2)n1.O=C(O)C(F)(F)F.O=C(O)C(F)(F)F`, the “Percent Effect” value is recorded as 93.32%.

Take `CCOC(C)c1nc(CN2CCN(c3nccc(C)n3)CC2)cs1` (stereo not drawn): the “Percent Effect” value was determined as -8.527%. Regarding `CC(C)S(=O)(=O)N1CCCC(c2nnc(Cn3ccnc3)n2C)C1` (stereo not drawn), the “Percent Effect” value is reported as -6.159%. Next, `Cc1ccc(CN(CC(=O)N2CCOC(C)C2)C2CC2)cc1` (stereo not drawn): 133.3%; `CN(C)C[C@@H]1CN(C(=O)c2cc(F)ccc2F)C[C@@H]1CO`: -6.942%.

As to `Cc1nsc(NC(=O)N2CCN(Cc3ccccc3F)C(=O)C2)n1`, the “Percent Effect” value came out at -10.42%.

For `CN(c1ncc(S(N)(=O)=O)s1)C1CCc2ccccc2C1` (stereo not drawn), the “Percent Effect” value is recorded as 1.957%. As for `N#Cc1ncn(CCS(=O)(=O)c2ccc(Br)cc2)n1`, the “Percent Effect” value was 14.03%.

On to `CN(C)C(C(=O)N1CCN(S(N)(=O)=O)CC1)c1ccccc1F` (stereo not drawn), for which the “Percent Effect” value stood at -29.81%. Consider `O=C(NCC1CC2(CO1)CN(c1ncccn1)C2)C1CCC1` (stereo not drawn), for which the “Percent Effect” value came to 124.3%.

With `Cc1nc2c(c(NCC(=O)NC(C)C)n1)Cc1ccccc1OC2`, the “Percent Effect” value was 92.9%. The result for `Cc1nc(N2CCOCC2)nc2c1CCN(Cc1ccsc1)CC2.O=C(O)C(F)(F)F` reads -7.325%; that for `Cc1cc(C)n(CCCN(C)C(=O)CN2CC3(CCNCC3)OC2=O)n1`, -7.554%; that for `O=C(C1CCOCC1)N1CC[C@@H](O)[C@@H]1Cc1ccccc1`, 90.42%. The result for `CNS(=O)(=O)c1ccc(C(=O)N2CCCC2c2ccccc2)o1` (stereo not drawn) reads -8.711%; that for `Cc1nnc(C2Cc3ccccc3CN2Cc2nc(C(C)C)no2)o1` (stereo not drawn), 134.6%.

As for `CCCn1cnnc1CN(C)C(=O)C1CCC(=O)N(C2CCCC2)C1` (stereo not drawn), the “Percent Effect” value is listed as -9.656%. Turning to `c1csc(N2CCN(c3ncnc4sccc34)CC2)n1`, the “Percent Effect” value is listed as 140.7%. Next, `O=S(=O)(NCC(O)c1cccs1)c1ccccc1Cl` (stereo not drawn): 2.157%; `CCn1cnnc1C1CCN(C(=O)c2c(C)oc(C)c2C)CC1`: 107.2%. For the compound `N#Cc1cccc(N2CCC3(CCC(=O)N(CCCO)C3)CC2)n1`, the “Percent Effect” value is recorded as -9.323%. Regarding `Cc1[nH]c(=O)[nH]c(=O)c1CN1CCCC(CCc2c(F)cccc2F)C1` (stereo not drawn), the “Percent Effect” value stood at -22.77%. Next, `CCC(CC)(CNC(=O)OC(C)(C)C)NC(=O)C1CC1`: 0.8539%. With `COc1ncc(CN(C)C2CCN(C(C)C)CC2)cn1`, the “Percent Effect” value came out at 134.1%. As to `CNC(=O)c1noc(CN2CC[C@](C)(O)[C@H](C)C2)n1`, the “Percent Effect” value is reported as 23.29%.

With `CCOCCC(=O)NCC1COc2c(cccc2OC)C1` (stereo not drawn), the “Percent Effect” value is recorded as -9.333%. On to `O=C(CCNC(=O)c1ccoc1)Nc1cc(F)cc(F)c1`, for which the “Percent Effect” value worked out at -8.538%. Consider `CC1CCN(CCCNS(=O)(=O)c2cccc(F)c2)CC1.Cl`, for which the “Percent Effect” value worked out at 5.28%. The result for `Cn1cc(C#N)cc1C(=O)N1CCC2(CCCN(CC3CCC3)C2=O)C1` (stereo not drawn) reads -29.9%; that for `CCN(CC)Cc1nc2c(o1)CN(S(=O)(=O)c1cccs1)C2.O=C(O)C(F)(F)F`, 103.4%. Regarding `COCCNc1c(-c2ccc(C)cc2)c(=O)c1=O`, the “Percent Effect” value came out at 115.7%. As to `O=C(O)C(F)(F)F.O=C(O)C(F)(F)F.c1ccc(OCC2CC3(CCN(c4ncccn4)CC3)CO2)nc1` (stereo not drawn), the “Percent Effect” value is reported as 3.683%. Next, `N#Cc1cccc(S(=O)(=O)N2CC(CC(=O)O)c3ccccc32)c1` (stereo not drawn): -2.78%.

Turning to `COc1ccc(OC)c2c(C)cc(N(C)Cc3cc(C)on3)nc12`, the “Percent Effect” value is listed as -2.431%. Take `Cc1cnn(CCNCC(=O)NCC2(c3ccccc3)CCC2)c1`: the “Percent Effect” value is reported as 6.79%. Take `Cc1nc2c(c(NCC3Cc4ccccc4CN3C)n1)CCNCC2` (stereo not drawn): the “Percent Effect” value was -7.174%.

For `CCn1ccnc1CN1CCCN(C(=O)c2cc(Cl)c[nH]2)CC1`, the “Percent Effect” value is reported as -1.253%. Consider `O=C(Nc1cccnc1)C1CCCN(c2cc(-n3cccn3)ncn2)C1` (stereo not drawn), for which the “Percent Effect” value was determined as -6.997%. On to `O=C(c1cc2c([nH]c1=O)CCC2)N1CCCC1c1ccccn1` (stereo not drawn), for which the “Percent Effect” value is listed as -3.505%. `CCN1CCN(C2CCN(Cc3nnc(C4CC4)o3)CC2)C1=O`: the “Percent Effect” value turned out to be 80.84%. In the case of `CCc1cc(N2CCC(NCc3ccc(C)o3)CC2)ncn1`, the “Percent Effect” value is listed as 91.75%.

Consider `CC(C)CNC(=O)[C@H]1CCS(=O)(=O)[C@@H]2CN(Cc3cccnc3)C[C@H]12`, for which the “Percent Effect” value came to 94.11%.
